The source made the active and inactive calls.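 Rule for the calls, unless noted: active = fluorescence slope after compound addition differing from the mean of all screened samples at 99.7% confidence, in either direction; inactive = the rest.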
Experiments:
[1] = inhibitors of TNFa-induced NFkB p65 translocation, primary screen, imaging, HUVEC, MLSMR starter and 10KST1 sets (AID 438;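 active = inhibition above 20% together with a positive visual image hit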;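 note: compound added about 3h40 before a 20 min TNFalpha stimulation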;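 for inhibition: signal is the nuclear over cytoplasmic p65 intensity ratio per well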); details: HUVEC TNFa-induced p65 nuclear translocation; cell count: measured here: nuclei count (cytotoxicity indicator), at 2.08 µM; inhibition: at 2 µM, stronger effect = higher value, 0% TNFa-plus-vehicle, 100% no-TNFa wells
[2] = inhibitors of mutant huntingtin aggregation, primary screen, imaging, exon1htt(103Q)mCFP cells, high-content imaging (AID 483;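 active = visual image review flags a hit and inhibition of aggregation exceeds 20%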;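 note: compound exposure lasted 3 days before fixation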;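 for nuclei count: percent of the per-plate median nuclei count of sample wells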); details: exon1htt(103Q)mCFP cell line, aggregate imaging, at 2 µM; inhibition of aggregation: stronger effect = higher value; nuclei count: measured here: cell count, toxicity
[3] = inhibitors of E-selectin induction by TNFa, primary screen, imaging, HUVEC, immunofluorescence, MLSMR starter and 10KST1 sets (AID 487;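 active = visually confirmed hit in the image check and inhibition above 20%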;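 for inhibition: signal is fraction of cell area covered by stained E-selectin grains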;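 for nuclei count: 100% = median nuclei count of all wells on the same plate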); details: HUVEC TNFalpha-induced E-selectin immunofluorescence imaging, at 2 µM; inhibition: stronger effect = higher value; nuclei count: measured here: cell number, toxicity
[4] = target: Voltage-gated potassium channel subunit beta-2 (Rattus norvegicus) (UniProt P62483); test: KvBeta enzyme negative modulators, primary screen, biochemical, NADPH fluorescence (AID 622;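 active = fluorescence slope higher than the sample average by over 3 SD, cut at about -0.22 in these data, passing the limit was not always enough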;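 note: slope of raw intensity against log time taken from 70 to 1610 s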); details: recombinant KvBeta, 4-cyanobenzaldehyde reduction, at 10 µM, stronger effect = higher value
Sequence of Voltage-gated potassium channel subunit beta-2 (Rattus norvegicus) (P62483 whole entry, looked up): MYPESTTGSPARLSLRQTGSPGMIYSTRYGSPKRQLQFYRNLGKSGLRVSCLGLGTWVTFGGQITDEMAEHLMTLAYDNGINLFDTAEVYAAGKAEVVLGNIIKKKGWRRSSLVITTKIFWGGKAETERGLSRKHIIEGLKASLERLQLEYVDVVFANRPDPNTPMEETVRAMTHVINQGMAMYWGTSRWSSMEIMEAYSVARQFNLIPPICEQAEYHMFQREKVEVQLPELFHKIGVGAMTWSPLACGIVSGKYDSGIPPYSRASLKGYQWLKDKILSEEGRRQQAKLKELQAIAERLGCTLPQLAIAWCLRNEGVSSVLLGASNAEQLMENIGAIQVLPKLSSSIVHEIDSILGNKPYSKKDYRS

[5] = target: Voltage-gated potassium channel subunit beta-2 (Rattus norvegicus) (UniProt P62483); test: KvBeta positive modulators, primary screen, biochemical, NADPH fluorescence (AID 623;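 active = NADPH fluorescence slope more negative than the mean of all samples by about 3 SD, 99.7% confidence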;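 note: fluorescence intensity change per second fitted from 20 to 320 s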); details: Recombinant KvBeta, NADPH fluorescence decrease slope, 10 min; at 10 µM; stronger effect = lower value
[6] = target: Alpha-2C adrenergic receptor (Homo sapiens) (UniProt P18825); test: modulators of alpha2C/GIRK thallium flux, primary screen, cell-based, HEK293 alpha2C/GIRK1/2 (AID 624); details: thallium flux BTC fluorescence, at 10 µM, actives lie on both sides;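 note: slope of fluorescence ratio to pre-addition baseline per second over 15 to 24 s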
Sequence of Alpha-2C adrenergic receptor (Homo sapiens) (P18825 whole entry, looked up): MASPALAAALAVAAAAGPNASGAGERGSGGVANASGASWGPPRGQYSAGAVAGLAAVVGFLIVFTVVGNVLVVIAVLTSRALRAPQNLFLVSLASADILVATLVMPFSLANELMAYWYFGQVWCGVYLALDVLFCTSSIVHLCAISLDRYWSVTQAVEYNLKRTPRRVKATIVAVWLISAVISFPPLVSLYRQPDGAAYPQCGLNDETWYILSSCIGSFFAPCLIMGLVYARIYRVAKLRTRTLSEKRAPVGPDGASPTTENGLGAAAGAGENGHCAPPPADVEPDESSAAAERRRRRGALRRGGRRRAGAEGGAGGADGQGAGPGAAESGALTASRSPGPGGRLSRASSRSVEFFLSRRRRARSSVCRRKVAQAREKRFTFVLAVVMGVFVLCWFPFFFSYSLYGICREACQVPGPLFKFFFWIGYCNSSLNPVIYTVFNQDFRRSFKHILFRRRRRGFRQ

[7] = inhibitors of Sendai virus-induced IRF3 signaling, primary screen, TLR/RLR signaling modifier project, cell-based, Sendai virus stimulus, luciferase, 10K MLSCN set (AID 602276;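 active = inhibition at or above 50% at 10 µM; inactive = inhibition below 50%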;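 note: firefly luciferase from ISG56 promoter only with Renilla not read in this screen; 0% = Sendai virus plus DMSO and 100% = medium plus DMSO without virus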); details: HEK293 RL24 IRF3 luciferase reporter, at 10 µM, stronger effect = higher value
[8] = inhibitors of poly I:C-induced TLR3 signaling, primary screen, cell-based, poly I:C stimulus, luciferase, 10K MLSCN set (AID 602277;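 active = inhibition of the reporter signal at or above 50%; inactive = inhibition below 50%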); details: HEK293-TLR3 RL24 IRF3 luciferase reporter, at 10 µM, stronger effect = higher value

C=C(C)Cn1c(N2CC(C)CC(C)C2)nc2c1c(=O)[nH]c(=O)n2C (centres undefined)
cell count [1]: 616 | inhibition [1]: -8% (inactive) | inhibition of aggregation [2]: -2.3% (inactive) | nuclei count [2]: 104% | inhibition [3]: -8.5% (inactive) | nuclei count [3]: 108% | fluorescence slope [4]: -0.421 (inactive) | NADPH fluorescence slope [5]: -1.7e-05 (inactive) | slope [6]: 0.00499 (inactive) | inhibition [7]: 12.7% (inactive) | inhibition [8]: 41.2% (inactive)

Cc1cc(NC(=O)Cc2cn3ccsc3n2)n(-c2ccccc2)n1
cell count [1]: 823 | inhibition [1]: -16.9% (inactive) | inhibition of aggregation [2]: -16.8% (inactive) | nuclei count [2]: 104% | inhibition [3]: -23.9% (inactive) | nuclei count [3]: 106% | fluorescence slope [4]: -0.308 (inactive) | NADPH fluorescence slope [5]: -1.7e-07 (inactive) | slope [6]: 0.00558 (inactive) | inhibition [7]: 5.91% (inactive) | inhibition [8]: 5.15% (inactive)

CCN1CCN(C(=O)c2oc(=O)c3ccccc3c2-c2ccc(C)cc2)CC1
cell count [1]: 805 | inhibition [1]: -15.2% (inactive) | inhibition of aggregation [2]: 8.7% (inactive) | nuclei count [2]: 94.3% | inhibition [3]: -58.3% (inactive) | nuclei count [3]: 121% | fluorescence slope [4]: -0.49 (inactive) | NADPH fluorescence slope [5]: -4.9e-05 (inactive) | slope [6]: 0.00617 (inactive) | inhibition [7]: 10.4% (inactive) | inhibition [8]: 27.7% (inactive)

COc1cccc(/C=N/n2c(C)nc3ccccc32)c1OC
cell count [1]: 431 | inhibition [1]: 0.5% (inactive) | inhibition of aggregation [2]: 32.5% (active) | nuclei count [2]: 84.3% | inhibition [3]: -27.6% (inactive) | nuclei count [3]: 123% | fluorescence slope [4]: -0.391 (inactive) | NADPH fluorescence slope [5]: 3.2e-05 (inactive) | slope [6]: 0.00613 (inactive) | inhibition [7]: -7.57% (inactive) | inhibition [8]: -59.7% (inactive)

CC1=C(C(=O)OC(C)C)C(c2ccccn2)n2ncnc2N1 (centres undefined)
cell count [1]: 751 | inhibition [1]: -0.6% (inactive) | inhibition of aggregation [2]: -35.6% (inactive) | nuclei count [2]: 79.5% | inhibition [3]: -75.2% (inactive) | nuclei count [3]: 110% | fluorescence slope [4]: -0.569 (inactive) | NADPH fluorescence slope [5]: -3e-05 (inactive) | slope [6]: 0.00699 (inactive) | inhibition [7]: 0.999% (inactive) | inhibition [8]: 30.5% (inactive)

CC(C)Cn1c(N)c(C(=O)COC(=O)c2ccc3c(c2)OCCO3)c(=O)n(C)c1=O
cell count [1]: 365 | inhibition [1]: -4.4% (inactive) | inhibition of aggregation [2]: -5.7% (inactive) | nuclei count [2]: 75.7% | inhibition [3]: -5.7% (inactive) | nuclei count [3]: 106% | fluorescence slope [4]: -0.575 (inactive) | NADPH fluorescence slope [5]: -6.3e-05 (inactive) | slope [6]: 0.0066 (inactive) | inhibition [7]: -14.6% (inactive) | inhibition [8]: -49.5% (inactive)

CCNC(=O)C1CC(=O)N(Cc2ccc3c(c2)OCO3)C(=Nc2ccc(F)cc2)S1 (centres undefined)
cell count [1]: 705 | inhibition [1]: -0.8% (inactive) | inhibition of aggregation [2]: -38.8% (inactive) | nuclei count [2]: 109% | inhibition [3]: -83.7% (inactive) | nuclei count [3]: 98% | fluorescence slope [4]: -0.471 (inactive) | NADPH fluorescence slope [5]: -0.000221 (inactive) | slope [6]: 0.00631 (inactive) | inhibition [7]: -2.28% (inactive) | inhibition [8]: 16% (inactive)

COc1cccc(CNC(=O)C2CCN(C(=O)N(C)C)CC2)c1
cell count [1]: 569 | inhibition [1]: 8.3% (inactive) | inhibition of aggregation [2]: -46.5% (inactive) | nuclei count [2]: 52.8% | inhibition [3]: -15.7% (inactive) | nuclei count [3]: 109% | fluorescence slope [4]: -0.345 (inactive) | NADPH fluorescence slope [5]: -6.9e-05 (inactive) | slope [6]: 0.00563 (inactive) | inhibition [7]: 11.6% (inactive) | inhibition [8]: 32.8% (inactive)

Cc1nnc(SCC(=O)Nc2sc3c(c2C#N)CCCC3)[nH]c1=O
cell count [1]: 368 | inhibition [1]: 2.8% (inactive) | inhibition of aggregation [2]: -12.9% (inactive) | nuclei count [2]: 114% | inhibition [3]: -31.8% (inactive) | nuclei count [3]: 108% | fluorescence slope [4]: -0.441 (inactive) | NADPH fluorescence slope [5]: 1.2e-05 (inactive) | slope [6]: 0.00274 (inactive) | inhibition [7]: 8.57% (inactive) | inhibition [8]: 39.4% (inactive)

O=S(=O)(Nc1nc2ccccc2nc1NCc1ccco1)c1cccs1
cell count [1]: 448 | inhibition [1]: -6.2% (inactive) | inhibition of aggregation [2]: -18.2% (inactive) | nuclei count [2]: 105% | inhibition [3]: -73.9% (inactive) | nuclei count [3]: 120% | fluorescence slope [4]: -0.298 (inactive) | NADPH fluorescence slope [5]: -6.8e-05 (inactive) | slope [6]: 0.00495 (inactive) | inhibition [7]: 14.7% (inactive) | inhibition [8]: 14.6% (inactive)

Cn1cc(Br)c(C(=O)NC2CCCCC2)n1
cell count [1]: 483 | inhibition [1]: -5.1% (inactive) | inhibition of aggregation [2]: -0.3% (inactive) | nuclei count [2]: 105% | inhibition [3]: -145% (inactive) | nuclei count [3]: 238% | fluorescence slope [4]: -0.408 (inactive) | NADPH fluorescence slope [5]: 1.7e-05 (inactive) | slope [6]: 0.00924 (inactive) | inhibition [7]: 7.35% (inactive) | inhibition [8]: 5.88% (inactive)

CCOC(=O)c1[nH]c2ccccc2c1NC(=O)C(CC)CC
cell count [1]: 689 | inhibition [1]: -10.7% (inactive) | inhibition of aggregation [2]: -18.7% (inactive) | nuclei count [2]: 118% | inhibition [3]: -11% (inactive) | nuclei count [3]: 107% | fluorescence slope [4]: -0.466 (inactive) | NADPH fluorescence slope [5]: -3.3e-05 (inactive) | slope [6]: 0.00668 (inactive) | inhibition [7]: 12.4% (inactive) | inhibition [8]: 40.3% (inactive)

Cn1cccc1Cc1nnc(SCC(=O)Nc2ccc(F)cc2)n1-c1ccc(F)cc1
cell count [1]: 843 | inhibition [1]: 1.4% (inactive) | inhibition of aggregation [2]: -2.2% (inactive) | nuclei count [2]: 95.4% | inhibition [3]: -45.2% (inactive) | nuclei count [3]: 116% | fluorescence slope [4]: -0.592 (inactive) | NADPH fluorescence slope [5]: -1.8e-05 (inactive) | slope [6]: 0.00531 (inactive) | inhibition [7]: 10.5% (inactive) | inhibition [8]: 27.7% (inactive)

Cc1nc2ccc(NC(=O)NCc3ccco3)cc2s1
cell count [1]: 359 | inhibition [1]: -2.2% (inactive) | inhibition of aggregation [2]: 21.2% (inactive) | nuclei count [2]: 100% | inhibition [3]: -15.3% (inactive) | nuclei count [3]: 82.3% | fluorescence slope [4]: -0.338 (inactive) | NADPH fluorescence slope [5]: 5e-06 (inactive) | slope [6]: 0.00475 (inactive) | inhibition [7]: -22.3% (inactive) | inhibition [8]: -83.4% (inactive)
